PubChem BioAssay
The source made the active and inactive calls.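 The calls were made as follows, unless noted: active = inhibition at or above 50% at 10 µM; inactive = inhibition below 50%.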

How the values were obtained:
[1] = inhibitors of TNFa-induced NFkB p65 translocation, primary screen, imaging, HUVEC, MLSMR starter and 10KST1 sets (AID 438;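 active = inhibition above 20% together with a positive visual image hit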;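 also: compound added about 3h40 before a 20 min TNFalpha stimulation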;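 as to inhibition: signal is the nuclear over cytoplasmic p65 intensity ratio per well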); details: HUVEC TNFa-induced p65 nuclear translocation; cell count: measured here: nuclei count (cytotoxicity indicator), at 2.08 µM; inhibition: at 2 µM, stronger effect = higher value, 0% TNFa-plus-vehicle, 100% no-TNFa wells
[2] = inhibitors of mutant huntingtin aggregation, primary screen, imaging, exon1htt(103Q)mCFP cells, high-content imaging (AID 483;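 active = visual image review flags a hit and inhibition of aggregation exceeds 20%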;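 also: compound exposure lasted 3 days before fixation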;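 as to nuclei count: percent of the per-plate median nuclei count of sample wells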); details: exon1htt(103Q)mCFP cell line, aggregate imaging, at 2 µM; inhibition of aggregation: stronger effect = higher value; nuclei count: measured here: cell count, toxicity
[3] = inhibitors of E-selectin induction by TNFa, primary screen, imaging, HUVEC, immunofluorescence, MLSMR starter and 10KST1 sets (AID 487;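 active = visually confirmed hit in the image check and inhibition above 20%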;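 as to inhibition: signal is fraction of cell area covered by stained E-selectin grains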;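 as to nuclei count: 100% = median nuclei count of all wells on the same plate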); details: HUVEC TNFalpha-induced E-selectin immunofluorescence imaging, at 2 µM; inhibition: stronger effect = higher value; nuclei count: measured here: cell number, toxicity
[4] = biological target: Voltage-gated potassium channel subunit beta-2 (Rattus norvegicus) (UniProt P62483); experiment: KvBeta enzyme negative modulators, primary screen, biochemical, NADPH fluorescence (AID 622;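 active = fluorescence slope higher than the sample average by over 3 SD, cut at about -0.22 in these data, passing the limit was not always enough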;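 also: slope of raw intensity against log time taken from 70 to 1610 s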); details: recombinant KvBeta, 4-cyanobenzaldehyde reduction, at 10 µM, stronger effect = higher value
[5] = biological target: Voltage-gated potassium channel subunit beta-2 (Rattus norvegicus) (UniProt P62483); experiment: KvBeta positive modulators, primary screen, biochemical, NADPH fluorescence (AID 623;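 active = NADPH fluorescence slope more negative than the mean of all samples by about 3 SD, 99.7% confidence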;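 also: fluorescence intensity change per second fitted from 20 to 320 s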); details: Recombinant KvBeta, NADPH fluorescence decrease slope, 10 min; at 10 µM; stronger effect = lower value
[6] = biological target: Alpha-2C adrenergic receptor (Homo sapiens) (UniProt P18825); experiment: modulators of alpha2C/GIRK thallium flux, primary screen, cell-based, HEK293 alpha2C/GIRK1/2 (AID 624;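 active = fluorescence slope after compound addition differing from the mean of all screened samples at 99.7% confidence, in either direction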;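 also: slope of fluorescence ratio to pre-addition baseline per second over 15 to 24 s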); details: thallium flux BTC fluorescence, at 10 µM, actives lie on both sides
[7] = inhibitors of Sendai virus-induced IRF3 signaling, primary screen, TLR/RLR signaling modifier project, cell-based, Sendai virus stimulus, luciferase, 10K MLSCN set (AID 602276); details: HEK293 RL24 IRF3 luciferase reporter, at 10 µM, stronger effect = higher value;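 also: firefly luciferase from ISG56 promoter only with Renilla not read in this screen; 0% = Sendai virus plus DMSO and 100% = medium plus DMSO without virus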
[8] = inhibitors of poly I:C-induced TLR3 signaling, primary screen, cell-based, poly I:C stimulus, luciferase, 10K MLSCN set (AID 602277;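 active = inhibition of the reporter signal at or above 50%; inactive = inhibition below 50%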); details: HEK293-TLR3 RL24 IRF3 luciferase reporter, at 10 µM, stronger effect = higher value

Chain of Alpha-2C adrenergic receptor (Homo sapiens) (P18825 whole entry, looked up): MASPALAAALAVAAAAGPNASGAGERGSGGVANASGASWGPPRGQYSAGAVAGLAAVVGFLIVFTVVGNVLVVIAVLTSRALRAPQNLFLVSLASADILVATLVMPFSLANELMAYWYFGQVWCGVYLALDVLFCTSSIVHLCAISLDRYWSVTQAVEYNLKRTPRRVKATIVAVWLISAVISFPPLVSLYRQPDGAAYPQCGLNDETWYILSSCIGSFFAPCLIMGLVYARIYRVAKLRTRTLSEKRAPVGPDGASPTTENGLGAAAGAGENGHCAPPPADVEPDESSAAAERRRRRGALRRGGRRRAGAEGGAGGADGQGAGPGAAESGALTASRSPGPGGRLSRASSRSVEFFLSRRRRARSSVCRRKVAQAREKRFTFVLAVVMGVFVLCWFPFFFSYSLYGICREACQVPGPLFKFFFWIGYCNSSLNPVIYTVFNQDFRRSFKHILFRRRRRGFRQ
Chain of Voltage-gated potassium channel subunit beta-2 (Rattus norvegicus) (P62483 whole entry, looked up): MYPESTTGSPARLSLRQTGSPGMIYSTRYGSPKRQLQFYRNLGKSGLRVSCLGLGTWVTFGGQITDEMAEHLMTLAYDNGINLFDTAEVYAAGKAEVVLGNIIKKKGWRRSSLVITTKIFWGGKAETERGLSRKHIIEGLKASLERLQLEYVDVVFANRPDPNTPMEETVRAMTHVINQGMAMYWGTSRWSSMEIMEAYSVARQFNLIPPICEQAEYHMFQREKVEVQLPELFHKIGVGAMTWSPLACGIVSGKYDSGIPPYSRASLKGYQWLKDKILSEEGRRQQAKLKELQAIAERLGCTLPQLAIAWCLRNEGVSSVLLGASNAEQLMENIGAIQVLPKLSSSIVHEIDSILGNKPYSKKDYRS

Row | SMILES | cell count [1] | inhibition [1] | inhibition of aggregation [2] | nuclei count [2] [%] | inhibition [3] | nuclei count [3] [%] | fluorescence slope [4] | NADPH fluorescence slope [5] | slope [6] | inhibition [7] | inhibition [8]
1 | CCOC(=O)c1cccc(NC(=O)CSc2nnc(-c3cccnc3)n2C)c1 | 505 | -0.3% (inactive) | 8.9% (inactive) | 97.6 | -100% (inactive) | 134 | -0.285 (inactive) | -5.6e-05 (inactive) | 0.00612 (inactive) | 8.88% (inactive) | 10.4% (inactive)
2 | COc1cc(C)nc(N2CCCC(C(=O)Nc3cccc(Cl)c3Cl)C2)n1 (stereo not given) | 395 | 3.6% (inactive) | -14.9% (inactive) | 109 | -0.7% (inactive) | 103 | -0.467 (inactive) | -2.4e-05 (inactive) | 0.00338 (inactive) | 4.19% (inactive) | 21.4% (inactive)
3 | Cc1cccc(N2CCN(C(=O)CCn3c(=S)[nH]c4cc5c(cc4c3=O)OCO5)CC2C)c1 (stereo not given) | 488 | 3% (inactive) | -4.6% (inactive) | 112 | -1.8% (inactive) | 97.2 | -0.614 (inactive) | -2.6e-05 (inactive) | 0.00669 (inactive) | 9.48% (inactive) | 38.2% (inactive)
4 | Cc1nnc(SCc2cc(=O)[nH]c(N3CCCCC3)n2)s1 | 639 | 5% (inactive) | 0.6% (inactive) | 96.3 | 14.7% (inactive) | 107 | -0.592 (inactive) | -3.2e-05 (inactive) | 0.00759 (inactive) | 13.1% (inactive) | 19.7% (inactive)
5 | Cc1ccc(Cn2c(CN3CCOCC3)nc3c2c(=O)n(C)c(=O)n3C)cc1 | 332 | 19.7% (inactive) | 16.7% (inactive) | 104 | -3.6% (inactive) | 104 | -0.48 (inactive) | -4.2e-05 (inactive) | 0.00599 (inactive) | 2.2% (inactive) | 26.6% (inactive)
6 | COc1ccccc1N1CCN(c2cc(=O)n(Cc3ccc(F)cc3)c(=O)[nH]2)CC1 | 503 | -2.8% (inactive) | 2% (inactive) | 44 | 11.7% (inactive) | 106 | -0.569 (inactive) | -3.7e-05 (inactive) | 0.00657 (inactive) | 17.1% (inactive) | 29.3% (inactive)
7 | Cc1nc(N)c(C#N)c(-c2cccnc2)c1C | 494 | -14.5% (inactive) | 30.9% (inactive) | 85 | -16.2% (inactive) | 88.9 | -0.411 (inactive) | 1.8e-05 (inactive) | 0.00561 (inactive) | 4.72% (inactive) | -5.6% (inactive)
8 | CN(C)c1ccc(/C=C/c2ccncc2)cc1 | 311 | -5.5% (inactive) | 22.3% (inactive) | 83.5 | -76.4% (inactive) | 87.8 | -0.382 (inactive) | 1.7e-05 (inactive) | 0.00338 (inactive) | -62.5% (inactive) | -181% (inactive)
9 | Cc1oc2cc3c(C(=O)OCCN(C)C)c(C)oc3cc2c1C(=O)OCCN(C)C | 445 | -6% (inactive) | -22.9% (inactive) | 95.2 | -44.7% (inactive) | 92.4 | -0.412 (inactive) | -3.3e-05 (inactive) | 0.00351 (inactive) | 48.3% (inactive) | 99.1% (active)
10 | CC(C)(C)Cc1nc(-c2ccccn2)no1 | 379 | 0.8% (inactive) | -13.5% (inactive) | 109 | -71.1% (inactive) | 115 | -0.44 (inactive) | -2.3e-05 (inactive) | 0.00439 (inactive) | -5.86% (inactive) | -18.2% (inactive)
11 | COC(=O)c1cccc(Oc2nc3c(c(=O)n(C)c(=O)n3C)n2C(C)C)c1 | 668 | -5.8% (inactive) | 3.9% (inactive) | 102 | -55.6% (inactive) | 106 | -0.436 (inactive) | -3.6e-05 (inactive) | 0.00584 (inactive) | 15% (inactive) | 28.3% (inactive)
12 | CC(C)CNC(=O)c1ccccc1NC(=O)c1ccc(CN2CCOCC2)cc1 | 729 | 5.7% (inactive) | 4% (inactive) | 93.4 | -11% (inactive) | 111 | -0.473 (inactive) | -5.1e-05 (inactive) | 0.00594 (inactive) | 1.28% (inactive) | 14.5% (inactive)
13 | c1ccc(N2CCN(Cc3ccnc4ccccc34)CC2)cc1 | 424 | 5.4% (inactive) | 10.4% (inactive) | 83.9 | 43.4% (inactive) | 102 | -0.477 (inactive) | -3.9e-05 (inactive) | 0.0043 (inactive) | -12.4% (inactive) | -22.2% (inactive)
14 | CN1CCN(CCCNC(=O)Cn2ncc3c4ccccc4n(C)c3c2=O)CC1 | 479 | -2.6% (inactive) | -7.2% (inactive) | 98 | -69.4% (inactive) | 100 | -0.615 (inactive) | -1.6e-07 (inactive) | 0.0065 (inactive) | -10.3% (inactive) | 35.3% (inactive)
15 | Cc1ccc2[nH]cc(C(=O)CN3CCC4(CC3)OCCO4)c2c1 | 355 | 2% (inactive) | 14.9% (inactive) | 88 | -18.9% (inactive) | 122 | -0.619 (inactive) | -9.1e-06 (inactive) | 0.00468 (inactive) | 4.24% (inactive) | 7.68% (inactive)
16 | CCCN1C2CCCC1CC(NC(=O)c1ccccc1F)C2 (stereo not given) | 461 | 6% (inactive) | -1.6% (inactive) | 115 | 14.8% (inactive) | 101 | -0.515 (inactive) | -4.7e-05 (inactive) | 0.00485 (inactive) | 10.6% (inactive) | 17.7% (inactive)
17 | COc1ccc(NC(=O)COc2ccccc2)c(OC)c1 | 404 | 8.8% (inactive) | -15.2% (inactive) | 106 | 1.1% (inactive) | 108 | -0.418 (inactive) | -4.6e-05 (inactive) | 0.00449 (inactive) | -32.8% (inactive) | -89.1% (inactive)
18 | Cc1ccc(S(=O)(=O)N2C(=O)CCC2C(=O)Nc2ccc3c(c2)OCCO3)cc1 (stereo not given) | 430 | 3.8% (inactive) | -9.4% (inactive) | 101 | -32.2% (inactive) | 102 | -0.446 (inactive) | -2.2e-05 (inactive) | 0.00315 (inactive) | 10.3% (inactive) | 27.4% (inactive)
19 | CCC1(c2ccc(F)cc2)NC(=O)N(CC(=O)c2ccc[nH]2)C1=O (stereo not given) | 556 | -20.6% (inactive) | 6.8% (inactive) | 99.9 | -36.7% (inactive) | 114 | -0.419 (inactive) | -4.1e-05 (inactive) | 0.00348 (inactive) | 4.26% (inactive) | 27% (inactive)
20 | O=C(COc1ccccc1)N1CCN(c2ncnc3c2cnn3-c2ccccc2)CC1 | 476 | 1% (inactive) | 1.3% (inactive) | 108 | -4.4% (inactive) | 119 | -0.623 (inactive) | -4e-05 (inactive) | 0.00515 (inactive) | 14.5% (inactive) | -0.433% (inactive)
